Hits are enriched below; roughly 3.2% of the tested compounds scored in any of these assays.
CHT allo act – human CHT allosteric activation. B-score at 10 µM. hit rate 0.49% among 310,000. AID 488977. CHT-expressing cells, membrane potential dye, choline EC20; hits give high values; LV-AA mutant CHT in HEK293 cells;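 active = initial fluorescence not abnormally high and integrated response B-score, plate-corrected, over 3 SD above library mean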
TMEM16A act – mouse TMEM16A channel activation, primary screen | HEK293 TMEM16A/YFP-H148Q/I152L, iodide quench fluorescence; hits give low values | B-score at 10 µM | hit rate 0.3% among 340,000;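 active = fluorescence-ratio B-score plate-corrected deviation score at least 3 library SD below zero, with starting fluorescence score within 5 deviations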;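 note: channel opened by trigger with iodide after compound preincubation; score built on the fluorescence ratio of max minus min over baseline; more negative score means more quench and so TMEM16A activation or potentiation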
Target sequence (Q8BHY3 whole entry, looked up): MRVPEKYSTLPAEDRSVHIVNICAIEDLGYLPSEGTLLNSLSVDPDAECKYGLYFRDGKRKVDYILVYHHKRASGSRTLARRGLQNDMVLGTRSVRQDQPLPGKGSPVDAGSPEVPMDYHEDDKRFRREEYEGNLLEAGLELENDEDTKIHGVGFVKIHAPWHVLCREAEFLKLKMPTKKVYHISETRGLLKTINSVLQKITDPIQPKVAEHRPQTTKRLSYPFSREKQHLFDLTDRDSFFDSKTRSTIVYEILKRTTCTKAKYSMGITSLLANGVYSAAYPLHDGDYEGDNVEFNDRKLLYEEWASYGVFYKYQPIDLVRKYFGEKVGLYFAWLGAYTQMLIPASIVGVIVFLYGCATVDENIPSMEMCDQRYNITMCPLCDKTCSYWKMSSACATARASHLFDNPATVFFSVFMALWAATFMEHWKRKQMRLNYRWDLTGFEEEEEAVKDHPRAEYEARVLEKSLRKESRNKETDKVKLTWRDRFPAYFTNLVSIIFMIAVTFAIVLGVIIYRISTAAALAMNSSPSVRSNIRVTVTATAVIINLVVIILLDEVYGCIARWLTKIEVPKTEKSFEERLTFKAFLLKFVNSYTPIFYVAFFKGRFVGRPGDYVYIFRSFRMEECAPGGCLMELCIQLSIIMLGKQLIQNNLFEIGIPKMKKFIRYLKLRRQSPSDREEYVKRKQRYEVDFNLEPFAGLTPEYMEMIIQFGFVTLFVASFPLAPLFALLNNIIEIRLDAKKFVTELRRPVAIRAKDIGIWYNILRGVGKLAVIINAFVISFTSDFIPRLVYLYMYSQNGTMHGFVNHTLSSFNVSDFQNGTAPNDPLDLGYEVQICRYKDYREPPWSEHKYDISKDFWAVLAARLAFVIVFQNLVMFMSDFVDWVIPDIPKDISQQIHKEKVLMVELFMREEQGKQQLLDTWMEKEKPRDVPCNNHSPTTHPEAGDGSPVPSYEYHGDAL
HDAC3 inh – inhibitors of human histone deacetylase 3 | AID 2718 | hit rate 0.15% among 320,000 | recombinant HDAC3, fluorogenic peptide/trypsin coupled, fluorescence | inhibition, % at 8.3 µM | O15379; in the data active = inhibition above about 26%, passing the limit was not always enough
ANO1 block – inhibitors of mouse TMEM16A calcium-activated chloride channel | hit rate 1.2% among 310,000 | HEK293 TMEM16A/YFP iodide influx fluorescence, ionomycin | AID 588511 | Q8BHY3 | normalized B-score (activity score, 25-100; higher = stronger inhibition) at 10 µM;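 active = ratio plate-corrected score three or more library SD toward inhibition, starting fluorescence score within five deviations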;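 note: score derived from kinetic fluorescence span divided by baseline fluorescence per well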
CHT inh – inhibits the human high affinity choline transporter; Q9GZV3; CHT-expressing cells, membrane potential dye, choline response; hits give low values; B-score at 10 µM; hit rate 0.86% among 310,000; AID 488975;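 active = B-score over 3 SD under the library average, and starting fluorescence ratio not unusually high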;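 note: choline stimulus applied at its EC90 after an EC20 pre-addition; B-score computed on integrated fluorescence ratio after choline addition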
PHOSPHO1 block – PHOSPHO1 (human) inhibition; recombinant PHOSPHO1, absorbance phosphatase assay; inhibition, % at 13.3 µM; hit rate 1.1% among 290,000; in the data active = inhibition above about 60%
An asterisk follows results filed as active; i = inactive; ? = inconclusive; . = no result given.

SMILES | CHT allo act | TMEM16A act | HDAC3 inh | ANO1 block | CHT inh | PHOSPHO1 block
N=C1/C(=C\c2ccc(OC(=O)c3ccco3)cc2)C(=O)N=C2SC=NN12 | . | i | . | . | . | 44.6
c1ccc2cc(-c3csnn3)ccc2c1 | i | i | 3.8 | i | i | 29.8
COc1cccc(NC(=O)CN(C)C(=O)c2ccc3ccccc3c2)c1 | i | i | -4.7 | i | i | 8.6
Cc1ccc2c(c1)C(N1CCCC1=O)CC(c1ccco1)N2 (stereo not drawn) | i | i | -13.4 | i | i | 75.8*
O=C1CCC(=O)N1c1nc2nc(-c3ccccc3)cc(=O)n2[nH]1 | i | -23.5* | 1.6 | i | i | 21.7
O=C(O)CCc1c(C(=O)O)[nH]c2ccccc12 | i | -15.8* | -1.3 | i | i | 23.3
O=C(Oc1ccc(=O)n(-c2ccccc2)n1)c1cccc(Cl)c1 | i | i | 44.0* | i | i | 37.3
O=C(NC(c1cccnc1)C(F)(F)F)c1cc(COc2ccc3c(c2)CCCC3)on1 (stereo not drawn) | i | i | 4.3 | 25* | i | 49.0
COc1ccc(C(C)=O)cc1CC(=O)N(Cc1ccccc1)c1ccccc1 | i | i | 8.6 | i | i | 32.3
CSc1ccc(CNc2ccc(Cl)cc2)cc1 | i | i | -3.7 | 25* | i | -2.9
COc1ccccc1NS(=O)(=O)c1cccc(C(=O)NCC(c2ccco2)N2CCCC2)c1 (stereo not drawn) | . | i | 2.5 | . | . | .
COc1ccc(NS(=O)(=O)c2cccc(NC(=O)NC3CCCCC3)c2)cc1 | i | i | 8.0 | 25* | i | -3.3
CCOC(=O)CN1C(=O)c2ccccc2Sc2ncccc21 | i | i | 0.7 | i | i | 35.1
O=C(NCc1ccco1)c1c2c(nc3ccccc13)CCC2 | i | i | -2.6 | i | i | 71.5*
CCn1nc([N+](=O)[O-])c(C(C#N)c2nc3cc(C(F)(F)F)ccc3s2)c(Cl)c1=O (stereo not drawn) | i | i | 5.0 | i | i | 11.5
COc1ccc(-c2csc(N)n2)cc1 | i | i | -3.4 | i | i | -2.6
Cc1nn(-c2ccccc2)c(C)c1/C=N/NC(=O)c1cc(C23CC4CC(CC(C4)C2)C3)[nH]n1 | i | i | 12.4 | i | -8.48* | 21.1
Nc1nc2c(s1)C(=O)CC(c1ccccc1)C2 (stereo not drawn) | i | i | 2.1 | i | i | 60.1*
CCN(Cc1cnn(C)c1)C(=O)c1cc(COc2ccc3c(c2)CCCC3)on1 | i | i | 3.8 | i | i | 30.1
CCN(Cc1ccccc1)C(=O)c1cc(COc2c(F)cccc2F)on1 | i | i | 0.2 | i | i | -12.5
O=C(Nc1ncccc1Cl)c1ccc2c(c1)OCCO2 | i | i | 1.3 | i | i | -4.1
CCCCNc1ccc(C(CC(N)=O)NC(=O)c2ccccc2)cc1[N+](=O)[O-] (stereo not drawn) | i | i | 9.3 | i | i | 11.1
CCn1nc(C(=O)OCC(=O)NCCN2C(=O)CSC2=O)c2ccccc2c1=O | i | i | 5.0 | i | i | 72.1*
Cc1cccc(N2CCN(Cc3cc(=O)n4ccsc4n3)CC2)c1C | i | -13.8* | 3.1 | i | i | 26.2
O=C(Cc1ccccc1F)Nc1cccc2cccnc12 | i | i | 1.3 | i | i | -1.5
SMILES | CHT allo act | TMEM16A act | HDAC3 inh | ANO1 block | CHT inh | PHOSPHO1 block
CCCCn1c(/N=C/c2c[nH]c3ccccc23)nc2ccccc21 | i | i | 31.0* | i | i | 19.4
COc1cc(C(CCN2CCCC2)c2c(OC)cc(OC)c3c(C)cc(=O)oc23)cc(OC)c1OC (stereo not drawn) | i | i | -2.3 | i | i | 26.5
Cc1cc(C(=O)OCC(=O)Nc2cccc(S(=O)(=O)N3CCOCC3)c2)c(C)o1 | i | -6.25* | 0.3 | i | i | -0.4
CCOC(=O)C1CCN(C(c2cc3ccc(C)c(C)c3[nH]c2=O)c2nnnn2C2CCCCC2)CC1 (stereo not drawn) | i | i | 5.5 | i | i | 86.5*
Nn1c(SCC(=O)Nc2ccc(F)cc2)nnc1C1CCCCC1 | i | i | -3.4 | i | i | -7.4
COc1ccc(Nc2nc(N)nc(CSc3nc(C)cc(C)n3)n2)cc1 | i | i | 4.9 | i | i | 60.1*
COc1ccc(NC(=O)C2CC(=O)n3cnnc3S2)cc1 (stereo not drawn) | i | i | 7.0 | i | i | 103.8*
O=C(NCCN1CCNC1=O)C1CCC(=O)N(Cc2ccccc2F)C1 (stereo not drawn) | i | i | -5.5 | i | i | 27.4
N#Cc1nc(Cc2cccc3ccccc23)oc1N1CCCCC1 | i | -23* | -1.0 | 100* | i | 22.0
CCOc1ccc(CCNC(=O)CSc2nn(-c3ccc(C)c(Cl)c3)c(=S)s2)cc1OCC | i | -5.97* | -0.3 | i | i | -11.1
COc1ccccc1C(=O)Nc1ccnn1C1CCN(C(C)CSC)CC1 (stereo not drawn) | i | i | 8.4 | i | i | 26.3
Cc1ccc(NC(=S)N/N=C2\CC3CC=CC23)c(C)c1 (stereo not drawn) | i | i | 3.1 | i | i | 65.3*
C/C(=N\NC(=O)c1ccc(CN2CCc3ccccc3C2)cc1)c1ccccc1O | i | i | 3.3 | 100* | i | -4.6
COc1ccc(-c2[nH]ncc2CN2CCN(c3ccccn3)CC2)c(OC)c1 | i | i | -3.5 | i | i | 60.1*
CCOC(=O)C1=C(C)N(CCCCCC(=O)O)C(=O)NC1c1cccc([N+](=O)[O-])c1 (stereo not drawn) | i | i | 2.9 | i | i | -1.7
COc1cccc(CN(Cc2ccco2)C(c2ccc(F)cc2)c2nnnn2C(C)(C)C)c1 (stereo not drawn) | i | -25.6* | 6.0 | i | i | 14.1
Cc1ccc2c(c1)C1CN(C)CCC1N2C(=O)c1ccccc1NS(=O)(=O)c1ccc(F)cc1 (stereo not drawn) | i | i | -5.0 | i | i | 1.6
C#CCOCCOCCOCCNc1nc(N2CCN(C(=O)CCCCCCCCCCNC(=O)[C@H](CO)n3cc(CCCCCN)nn3)CC2)nc(N2CCN(C(=O)CCCCCCCCCCNC(=O)[C@H](CCCN=C(N)N)n3cc(C[C@@H](C)CC)nn3)CC2)n1 | i | . | ? | 100* | i | .
Cc1ccc(S(=O)(=O)N2CCCOC2CNC(=O)C(=O)NCCC2=CCCCC2)cc1 (stereo not drawn) | i | i | 10.1 | i | i | 7.4
CSc1nnc(N2C(=O)C(O)=C(C(=O)c3ccco3)C2c2ccccc2F)s1 (stereo not drawn) | i | -4.76* | 3.1 | i | i | 33.2
O=C(N/N=C/c1ccccc1)c1sccc1OCc1ccc(F)cc1 | i | i | 12.9 | i | i | 25.3
